# Test results as given in the supplement of paper PMC6555819.
# Legend:
# Experiment in all cases: PBM binding z-score (relative to random genomic background probes); higher = stronger binding; sequences stand for … in GC…GCGATTGACAGCGTAGAATGAAGG
# [1] = system: FXR:RXRa (NR concentration 270 nM, RXRa partner concentration 90 nM)
# Summary of the method: (§1)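 Custom Agilent 4×180K protein-binding microarrays carried double-stranded probes. Their 34-nt variable regions held direct-repeat seeds, single-nucleotide variants, half-site ablations and random human genomic background sequences. Arrays were incubated 1 h with ligand-free nuclear receptor dimers in PBS pH 7.4, 2% milk, 0.02% Triton X-100, 1 mM DTT, 0.2 mg/mL BSA and 0.4 mg/ml salmon testes DNA. Antibodies against each partner (one per run) detected binding, and scanned fluorescence was regression-normalized. Binding z-scores use random background probes as reference.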
# [2] = system: LXRa:RXRa (NR concentration 270 nM, RXRa partner concentration 90 nM)
# Summary of the method: as §1
# [3] = system: LXRa homodimer (NR concentration 270 nM)
# Summary of the method: as §1
# [4] = system: LXRb:RXRa (NR concentration 270 nM, RXRa partner concentration 90 nM)
# Summary of the method: as §1
# [5] = system: LXRb homodimer (NR concentration 270 nM)
# Summary of the method: as §1
# [6] = system: PPARa:RXRa (NR concentration 270 nM, RXRa partner concentration 90 nM)
# Summary of the method: as §1
# [7] = system: PPARg:RXRa (NR concentration 180 nM, RXRa partner concentration 90 nM)
# Summary of the method: as §1
# [8] = system: PPARg:RXRa 270nM:90nM, anti-RXR (NR concentration 270 nM, RXRa partner concentration 90 nM)
# Summary of the method: as §1
# [9] = system: PPARg:RXRa 30nM:10nM, anti-RXR (NR concentration 30 nM, RXRa partner concentration 10 nM)
# Summary of the method: as §1
# [10] = system: PPARg:RXRa 90nM:30nM, anti-RXR (NR concentration 90 nM, RXRa partner concentration 30 nM)
# Summary of the method: as §1
Sequence,PBM binding z-score [1],PBM binding z-score [2],PBM binding z-score [3],PBM binding z-score [4],PBM binding z-score [5],PBM binding z-score [6],PBM binding z-score [7],PBM binding z-score [8],PBM binding z-score [9],PBM binding z-score [10]
CGAGCTAGGTCATTGACAGGACAGTGAATAGTAA,5.01,3.11,0.348,2,-0.314,3.33,2.12,2.15,0.406,1.34
CCAGACTGGTGAGAAGGTAACTCAGCCTCGATTA,-0.309,-0.491,-0.22,-0.472,-0.739,-0.19,0.0437,-0.117,-0.431,-0.102
CCTTACGGGTCACTGACAGTTTATAGCATTTGGA,5.44,4.17,0.494,3.4,-0.118,5.18,4.21,4.37,1.57,3.25
ACAGACAGGTAAGTGAAGGTAACTCAGCTGGACG,0.106,0.0707,-0.103,-0.313,-0.579,-0.355,0.687,-0.165,-0.141,-0.389
TAGCCTAGGTCATTTAGGGGCCAGTATAGAAAGC,4.42,4.04,0.996,3.09,1.69,3.41,1.46,2.15,0.169,1.49
ATATGTAGGTGATCGGGTCATTCAGTTTGCGCAT,1.36,1.47,0.268,1.79,0.875,4.72,6.45,5.32,3.24,5.22
AGAACGAAGGCAATGAGTTGATAGCACGGGTGGC,-0.744,-0.976,-0.545,-0.999,-1.01,-0.613,0.809,-0.61,-0.619,-0.608
CCTATTAGTTGACCATAAGGGCAACCGAAGCTCG,1.08,0.988,0.64,0.736,0.554,0.977,0.556,0.931,-0.00379,1.03
TCTAGTTGGCCAAAGGTCACACACTCGAAATGCG,5.4,5.41,3.89,5.44,1.17,6.16,11,9.37,11.1,11.3
CGAACTAGGTCAAGGACAGTGATTCTCCGCACGC,3.46,2.21,0.289,1.56,-0.542,4.8,7.19,6.34,3.52,5.66
TAGCCTAGCTCATGGGCCAGTATACCACGCGAAC,-0.822,-0.837,-0.369,-0.9,-0.798,-0.776,0.282,-0.783,-0.762,-1.03
CGTCCAAGGACAAAGGTCAGTGAAGAGATGACGG,3.18,3.25,1,2.85,-0.0848,4.56,5.79,5.86,3.8,5.51
CCAGACAGGTGAGAAGGTAACTTAGCCTCGATTA,0.0387,0.133,-0.108,0.0826,-0.355,0.501,0.351,0.351,-0.0164,0.0696
CCTACTGGGCAACGAAAGGTCATTGATTCAGTGA,3.6,5.33,5.51,4.2,0.197,4.2,2.1,3.54,0.974,2.72
CCTACTGGGCCATCAGGTCATTGAGATCAACGTT,1.65,1.44,1.22,1.45,-0.336,2.93,3.04,3.58,1.41,3.12
AGCTCTAGGTAAAGATAGTTCAGTGAATGCAAAT,-0.108,3.76,0.0998,0.693,-0.0126,0.354,0.0941,0.135,-0.22,-0.0707
AGTCAAAGATCATCTAGGTAACGTAAGATATGCT,-0.125,0.0142,-0.0346,-0.0476,-0.391,0.828,1.67,1.54,0.643,1.16
GCTGCTAGGTCAACTGATAGTCAGCTAAAGCTCG,4,2.78,-0.18,1.91,-0.159,3.77,2.91,3.17,0.765,2.41
ACTTACGGGTGAACGAGGTTATAGCACGCGTATA,0.972,1.28,0.16,1.21,-0.375,2.36,1.73,1.35,0.333,0.745
GATACAGGGTCAGCTAGAGGCCAAAGTATGGAAA,5.01,3.57,0.0556,3.09,-0.391,4.59,3.94,3.58,1.03,2.36
CGAACTAGGTCAAGTACAGTGAATCTCCGCACGC,4.5,2.83,0.474,2.32,0.607,4.85,7.57,6.29,4.41,5.92
TTTTGTAGATCAACAGGAGGTTAAGAAAGATCGA,0.519,1.38,0.44,1.16,0.116,1.7,0.596,1.25,1.03,1.29
TCAGACAGGTGAAGGTAACTCAAGTACGCAGTCG,1.22,2.77,0.105,1.47,0.174,1.33,0.828,2.07,4.18,3.03
ACTAGCAGGCCGAGTTTGGGTCACTCAAACAAAG,-0.115,-0.146,-0.389,0.653,-0.928,1.21,-0.2,-0.103,-0.644,-0.461

Sequence,PBM binding z-score [1],PBM binding z-score [2],PBM binding z-score [3],PBM binding z-score [4],PBM binding z-score [5],PBM binding z-score [6],PBM binding z-score [7],PBM binding z-score [8],PBM binding z-score [9],PBM binding z-score [10]
CAAACTTGGTCAAGAGGTCAAAGTCCGCTTCCCG,5.72,5.27,5.52,5.04,1.18,5.37,4.2,5.18,2.94,4.56
CTCGAAAGGTCGGTTGAGGTGAGTACACGGATAA,2.34,1.85,-0.128,1.5,-0.0877,2.77,0.546,1.4,0.191,0.951
CGTCCAAGGTCATAGGAGGACAGTGAAGACAGAT,7.15,6.2,1.35,4.45,0.52,5.39,4.71,4.97,1.81,3.56
GTTACAGGGTCAGCTAGAGGCCAGAGTATGGAAA,4.39,3.18,-0.168,2.39,0.166,4.41,3.35,3.64,0.837,2.63
CAAACTAGGTCACTGGAAGGTCAAAGTCCGCATG,5.47,5.41,4.68,4.88,1.36,5.88,9.17,7.25,5.53,7.22
CTACCAAGGTGAACAAGGTCGTTTATTACTATTC,1.5,1.78,0.765,2.61,-0.00441,2.46,1.06,1.2,0.0871,0.818
TCGAGTAGGTTAGTGGGGGCATTCAGCCAACATA,1.28,1.52,0.619,3.73,6.59,2.68,2.05,3.03,1.76,2.53
ATCTCTAGGTAAGACTCAGTTTAGTGAAGAACGC,0.613,0.734,0.489,0.362,0.843,-0.0694,0.158,0.112,0.213,0.579
ACAGTCAGGTGAGTGAAGGTAACTCAGCTGGACG,0.264,0.217,-0.578,-0.682,-0.538,-0.317,0.268,0.101,-0.17,-0.277
GTAGCAAGGTGAATAGGTCGTTGATGAGTAGGCG,0.435,0.286,-0.884,0.119,-1.35,2.05,0.986,1.48,0.12,0.807
ATATTTAGGTTACATCCGGGTCATTCAGGCTATG,2.65,4.19,2.61,3.21,1.94,4.28,4.37,4.16,2.28,3.35
GCATATCGGTAATACAAGGTGAAAGTCCGATTGT,0.694,0.4,0.294,0.243,-0.333,0.84,0.415,0.8,0.385,0.634
TAGCCTAGGTCATGGGCCAGCATACCACGCGAAC,4.04,3.14,0.0336,2.05,-0.463,3.9,3.38,3.53,1.26,2.69
CCTTACGGATCACGAGGTTATAGCACGACGAGCG,0.639,1.1,0.818,1.11,0.481,1.48,1.06,0.294,0.0325,0.104
CGTGCTAGGTCATGGTCAGCTAATCTACAGTATG,3.55,2.46,0.0428,1.84,-0.338,3.36,2.98,2.8,0.471,2.11
GGAACGAGGGCAATCGAGTTGATAGCATGGCGAT,0.644,0.434,-0.647,-0.187,-0.883,1.38,1.12,0.753,-0.285,0.268
AGTCAAAGTTCATCTAGGTAACGTTAGATATGCT,6.45,6.1,5.46,3.96,1.99,4.88,6.36,6.31,3.3,5.58
CCTAGTTGGTTAAGGTCACACACGCTATAGGTAC,4.71,4.56,2.6,4.3,1.42,4.33,2.68,3.2,1.24,2.39
GGAACGAGGGCAAAGCTGATAGCATCTGTCGACG,0.392,0.366,-0.605,-0.126,-0.711,1.68,1.5,1.78,0.251,1.17
GGAACGAGGGCATTCGATTTGATAGCATGGCGAT,0.98,0.589,-0.512,0.472,-0.24,1.49,1.13,1.23,0.159,0.731
TCTATTAGTTGATTAGGGCACCCGAAACAGCGGA,0.613,0.698,0.336,0.367,0.572,0.646,0.343,1.83,3.73,2.91
CGAGCTAGGTCATCCAGGACAGTGAATACATTGA,4.29,2.49,0.492,1.96,0.0673,3.54,2.6,2.25,0.528,1.35
GTACCAAGGTGAATAGGTCGTTGCTGAGTAGGCG,0.799,0.799,-0.43,0.493,-0.623,2.23,1.21,1.71,-0.00379,1.18
GGGACGAGGGCAAAGTTGATAGCATCTGTCGACG,1.7,1.11,-0.058,1.41,0.182,3.68,6.58,6.7,5.3,6.62
